The subject of assay [1] is XIP peptide (Xip251-270) binding. The experiment in a line: XIP fragment 251-270 binding compounds – biochemical, small-molecule microarray, fluorescence 635/667 nm, 0.1 µg/mL protein, primary screen (AID 1182). Conditions: fluorescent protein binding, 635 nm, higher = more signal, called active from +8 up or from −8 down.
The next assay relates to XIP peptide (Xip251-270). In words: compounds binding XIP fragment 251-270 – biochemical, small-molecule microarray, fluorescence 635/667 nm, 0.5 µg/mL protein, primary screen (AID 1183). Conditions: fluorescence 635 nm, higher = more signal.
The nature of assay [2]: blood-stage malaria parasite viability loss – strain 3D7, DAPI fluorescence, 100 nL, primary screen (AID 1184).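 Further: parasites grown inside human red blood cells in medium with human serum.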 Conditions: P. falciparum 3D7 growth, 3 d, higher = more signal.
The target of assay [3] is Homeobox protein Hox-A13 (Mus musculus) (UniProt Q62424). In words: disruptors of Hoxa13 oligonucleotide interaction – biochemical, fluorescence polarization, labeled oligonucleotide, primary screen (AID 1185). Conditions: Hoxa13:DNA binding, 15 min, higher = more signal, called active from +8 up or from −8 down.

Activity calls are given as the source filed them.

Sequence of Homeobox protein Hox-A13 (Mus musculus) (Q62424 whole entry, looked up): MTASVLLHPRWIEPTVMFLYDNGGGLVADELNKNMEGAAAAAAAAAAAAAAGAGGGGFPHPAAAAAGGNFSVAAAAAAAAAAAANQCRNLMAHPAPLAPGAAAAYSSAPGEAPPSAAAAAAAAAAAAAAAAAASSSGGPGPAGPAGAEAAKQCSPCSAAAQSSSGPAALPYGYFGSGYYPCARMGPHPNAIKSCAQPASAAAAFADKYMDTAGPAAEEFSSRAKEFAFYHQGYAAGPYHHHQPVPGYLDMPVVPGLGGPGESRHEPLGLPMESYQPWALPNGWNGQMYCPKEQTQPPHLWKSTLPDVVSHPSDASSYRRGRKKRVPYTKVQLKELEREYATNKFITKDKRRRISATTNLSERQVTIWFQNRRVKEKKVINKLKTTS

On to `CC(C)(C)N1C(=O)[C@H]2[C@@H]3C(=CC[C@H]2C1=O)C(=O)[C@H]1O[C@H]1[C@H]3O`, for which the composite z-score in assay [1] was 0.139 (inactive); in the assay with XIP peptide (Xip251-270), 0.283. Also, the z-score in assay [2] is -2.38; in assay [3] it was -5.76 (inactive).

`O=C1C=C[C@@H](O)[C@@H]2[C@@H]3C(=O)N(Cc4ccc5c(c4)OCO5)C(=O)[C@@H]3CC[C@@H]12`: the composite z-score in assay [1] is -0.297 (inactive); with XIP peptide (Xip251-270), 0.228. Besides, the z-score in assay [2] is -0.786; in assay [3], -0.416 (inactive).

`CC(=O)OC[C@H]1O[C@H](C#CCCc2ccccc2)C=C[C@@H]1OC(C)=O`: the results for the composite z-score (in assay [1]; with XIP peptide (Xip251-270)) were 0.22 (inactive) and 0.758, respectively. For the same compound, the results for the z-score in assay [2] and in assay [3] were 0.972 and -4.7 (inactive), respectively.

Consider `CC(C)CON=C1C[C@@H](O)[C@@H](O)[C@@H]2[C@@H]3C(=O)N([C@@H](C)c4ccccc4)C(=O)[C@@H]3CC[C@@H]12`, for which the composite z-score is 0.0068 (inactive) in assay [1] and -0.344 in the assay with XIP peptide (Xip251-270). Moreover, the z-score is -0.274 in assay [2] and -2.35 (inactive) in assay [3].

Consider `O=C1CCCC=C1C(O)c1ccc([N+](=O)[O-])cc1` (configuration not stated), for which the results for the composite z-score (in assay [1]; in the assay with XIP peptide (Xip251-270)) were -0.542 (inactive) and 0.852, respectively. Moreover, the results for the z-score in assay [2] and in assay [3] were 0.938 and 0.164 (inactive), respectively.

Take `COc1ccc(COC(=O)NN=C2C[C@@H](O)[C@@H](O)[C@@H]3[C@@H]4C(=O)N(C[C@@H]5CCCO5)C(=O)[C@@H]4CC[C@H]23)cc1`: the composite z-score in assay [1] is -0.0696 (inactive); with XIP peptide (Xip251-270) it was -0.239. The z-score is -0.534 in assay [2] and 0.459 (inactive) in assay [3].

Regarding `COc1ccc(COC(=O)NN=C2C[C@@H](O)[C@@H](O)[C@@H]3[C@@H]4C(=O)N(C(C)(C)C)C(=O)[C@@H]4CC[C@@H]23)cc1`, the composite z-score in assay [1] is 0.457 (inactive); in the assay with XIP peptide (Xip251-270) it was 0.48. Besides, the results for the z-score in assay [2] and in assay [3] were 0.553 and -1.64 (inactive), respectively.

Take `CC(C)CN1CCc2nc(-c3ccccc3)c3c(c2C1)CO[C@@H](C)C3`: the composite z-score in assay [1] is 0.973 (inactive); with XIP peptide (Xip251-270) it was 0.687. Moreover, the results for the z-score in assay [2] and in assay [3] were -0.927 and -4.73 (inactive), respectively.

Take `CCOC(=O)[C@H](Cc1ccccc1)NC(=O)CCC1CC(OC(=O)NCCc2ccc(F)cc2)CC2(CCCC(COC(=O)NCc3cccc(C(F)(F)F)c3)O2)O1` (some centres not stated): the values for the composite z-score (in assay [1]; with XIP peptide (Xip251-270)) were 0.966 (inactive) and 0.463, respectively. In addition, the values for the z-score in assay [2] and in assay [3] were -1.9 and -3.11 (inactive), respectively.

On to `COc1cccc([C@H]2Oc3ccc(OC)cc3C(=NO[C@@H](C)c3cc(-c4c(C)cc(C)cc4C)no3)[C@@H]2O)c1`, for which the composite z-score in assay [1] is -0.294 (inactive); in the assay with XIP peptide (Xip251-270) it was 0.0817. Besides, the z-score in assay [2] is -0.24; in assay [3], 0.621 (inactive).

For the compound `C[C@H]1CC[C@H]2C(=O)O[C@H](CO)CN2[C@@H]1c1ccc(Br)cc1`, the composite z-score in assay [1] was -0.0442 (inactive); with XIP peptide (Xip251-270) it was -0.127. In addition, the z-score in assay [2] was 0.389; in assay [3], -3.98 (inactive).

Take `CCCNC(=O)OC[C@H]1O[C@H](CCON=C2c3cc(OC)ccc3O[C@H](c3cccc(OC)c3)[C@H]2O)C=C[C@@H]1Oc1ccc(OC)cc1`: the values for the composite z-score (in assay [1]; in the assay with XIP peptide (Xip251-270)) were 0.328 (inactive) and 0.693, respectively. The z-score in assay [2] was 0.365; in assay [3], -1.94 (inactive).

In the case of `CC(=O)OC[C@H]1O[C@H](C#CCC2CCCCC2)C=C[C@@H]1OC(C)=O`, the composite z-score in assay [1] is 0.525 (inactive); in the assay with XIP peptide (Xip251-270) it was 0.392. The z-score in assay [2] was 0.951; in assay [3], -5.27 (inactive).

Consider `C#CCCCON=C1C[C@@H](O)[C@@H](O)[C@@H]2[C@@H]3C(=O)N(CC)C(=O)[C@@H]3CC[C@H]12`, for which the composite z-score in assay [1] is 0.835 (inactive); in the assay on XIP peptide (Xip251-270) it was -0.423. The z-score in assay [2] is -0.263; in assay [3] it was 0.0042 (inactive).

With `CC(C)=NOC(C)CN1CCCCc2nc(C)c(C)cc21` (configuration not stated), the composite z-score in assay [1] was -0.203 (inactive); with XIP peptide (Xip251-270) it was 0.208. For the same compound, the z-score is 1.35 in assay [2] and -1.28 (inactive) in assay [3].

For the compound `CC(=O)OC[C@H]1O[C@H](CC=NOCC[C@@H]2C=C[C@H](OC(C)=O)[C@@H](COC(C)=O)O2)C=C[C@@H]1OC(C)=O`, the values for the composite z-score (in assay [1]; with XIP peptide (Xip251-270)) were -0.0772 (inactive) and 0.677, respectively. The z-score in assay [2] is 0.256; in assay [3], -0.963 (inactive).

For the compound `CC(CCN1CCc2nc(-c3ccccc3)c(-c3ccccc3)cc2C1)=NO[C@@H](C)c1cc(-c2c(C)cc(C)cc2C)no1`, the values for the composite z-score (in assay [1]; in the assay with XIP peptide (Xip251-270)) were 1.27 (inactive) and 0.416, respectively. Also, the figures for the z-score in assay [2] and in assay [3] were -1.31 and 0.713 (inactive), respectively.

`COC(=O)[C@H](C)NC(=O)CCC1CC(OC(=O)NCc2cccc3ccccc23)CC2(CCCC(COC(=O)NCc3ccccc3)O2)O1` (some centres not stated): the composite z-score in assay [1] was 0.0457 (inactive); in the assay on XIP peptide (Xip251-270) it was 0.461. Moreover, the z-score in assay [2] is -2.02; in assay [3], -1.39 (inactive).

Turning to `CCCNC(=O)OC[C@H]1O[C@H](CCON=C[C@@H](C)[C@H](OCc2ccccc2)C(C)C)C=C[C@@H]1Oc1ccc(OC)cc1`, the composite z-score in assay [1] was 0.196 (inactive); in the assay with XIP peptide (Xip251-270), -0.267. Further, the values for the z-score in assay [2] and in assay [3] were -0.591 and -3.32 (inactive), respectively.

For `CC(C)CON=C1C[C@@H](O)[C@@H](O)[C@@H]2[C@@H]3C(=O)N(c4ccc(F)cc4F)C(=O)[C@@H]3CC[C@@H]12`, the figures for the composite z-score (in assay [1]; in the assay on XIP peptide (Xip251-270)) were 0.681 (inactive) and 0.218, respectively. Besides, the z-score in assay [2] was -1.66; in assay [3], -0.567 (inactive).

Consider `C[C@H]1CC[C@@H](C(=O)O)N[C@@H]1c1ccc(C#Cc2ccccc2)cc1`, for which the composite z-score in assay [1] was -0.125 (inactive); in the assay with XIP peptide (Xip251-270), 0.601. Further, the values for the z-score in assay [2] and in assay [3] were -1.61 and -2.16 (inactive), respectively.

As to `CCOC(=O)[C@H](CC(C)C)NC(=O)CCC1CC(OC(=O)NCCc2ccc(F)cc2)CC2(CCCC(COC(=O)NCCCN3CCCC3=O)O2)O1` (some centres not stated), the composite z-score was 0.173 (inactive) in assay [1] and 0.74 in the assay with XIP peptide (Xip251-270). In addition, the results for the z-score in assay [2] and in assay [3] were -1.82 and -6.3 (inactive), respectively.

As for `CCN1C(=O)[C@H]2[C@H]3[C@H](O)[C@H](O)CC(=NOC[C@@H](O)[C@H]4O[C@@H]5OC(C)(C)O[C@@H]5[C@H]4O)[C@@H]3CC[C@H]2C1=O`, the composite z-score in assay [1] is -0.0371 (inactive); with XIP peptide (Xip251-270), 0.33. Also, the z-score in assay [2] is 0.663; in assay [3], 0.303 (inactive).
